# GLP-1R inv ag = acts as inverse agonist at human GLP-1 receptor; P43220; HEK293 GLP-1R CRE-luciferase, luminescence, 24 h; GLP-1R form is constitutively active; Potency, µM (titrated, usually from 38.3 µM), hits mostly inhibitors; actives 1.6% (n = 410,000); note: nearly all actives have a fitted effect of over 55% in size
# Target sequence (P43220 whole entry, looked up): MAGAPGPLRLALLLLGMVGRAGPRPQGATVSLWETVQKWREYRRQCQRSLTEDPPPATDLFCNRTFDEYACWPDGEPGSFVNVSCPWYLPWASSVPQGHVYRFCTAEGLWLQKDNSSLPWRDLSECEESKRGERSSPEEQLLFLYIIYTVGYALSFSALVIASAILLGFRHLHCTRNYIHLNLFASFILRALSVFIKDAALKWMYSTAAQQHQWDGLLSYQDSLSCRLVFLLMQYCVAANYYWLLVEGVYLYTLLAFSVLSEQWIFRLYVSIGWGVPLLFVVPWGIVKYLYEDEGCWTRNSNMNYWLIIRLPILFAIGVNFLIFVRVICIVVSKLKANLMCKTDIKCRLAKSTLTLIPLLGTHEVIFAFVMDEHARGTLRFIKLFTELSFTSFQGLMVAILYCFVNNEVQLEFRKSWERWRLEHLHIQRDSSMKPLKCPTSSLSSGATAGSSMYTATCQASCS
#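 HEK293 cells stably co-expressing constitutively active GLP-1R and a cAMP-responsive luciferase reporter were seeded in DMEM with 10% Nu serum, given compounds after 12 h, and incubated 24 h at 37 deg C. Luminescence was then read.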
# HEK293 tox = cytotoxicity in counter-screen for GLP-1R inverse agonists; AID 624418; actives 0.13% (n = 410,000); HEK293 cAMP-luciferase reporter cells, luminescence, 24 h; Potency, µM (series often up to 38.3 µM), actives largely listed as inhibitors;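 note: loss of luciferase light is scored as toxicity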
#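 Cells in DMEM/10% Nu serum/1% pen-strep, 1536-well format. Pre-incubated 12 h, dosed with 23 nL compound, incubated a further 24 h. Luciferase detection, 12 min at room temp, luminescence.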
# BRCA1 expr up = BRCA1 expression activation | MCF7-BRCA1-FFLuc reporter, luminescence, 48 h; response scale: scaled: vehicle 0%, 10 µM genistein 100% | Potency, µM (series often up to 46.1 µM), most hits filed as activators | actives 1.1% (n = 380,000) | AID 624202; note: nearly all actives have a fitted effect of over 80% in size
#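 Activators of BRCA1 expression were detected as increased firefly luciferase luminescence in engineered MCF7 cells after 48 h compound incubation. Signals were scaled to genistein 10 microM as full activation.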
# GLP-1R agonist = agonists of human GLP-1 receptor; P43220; actives 0.007% (n = 380,000); AID 624172; Potency, µM (series often up to 45.6 µM), hits mostly activators; HEK293 GLP-1R CRE-luciferase, luminescence, 4-6 h; cells express a hypersensitive GLP-1R form
# A number is an active result; . = inactive; ? = inconclusive; / = no result shown. Only some compounds are listed: those with a hit (about 2.6% of all), similar ones and a draw of the others. Calls come from the whole dose curve; as a rule, active = well fitted curve in the direction sought with a large enough effect; inconclusive = small, poorly fitted or top-dose-only effect, or another doubt; inactive = no such curve, though single readings can be large; an effect the other way counts as inactive or inconclusive.
SMILES,GLP-1R inv ag,HEK293 tox,BRCA1 expr up,GLP-1R agonist
CCOC(=O)c1cnc(SCc2ccccc2)nc1N,?,.,2.2µM,.
CCc1ccc(N2C(=O)C(Cl)=C(N3CCOCC3)C2=O)cc1,.,.,.,.
CCOc1ccc(C2=Nn3c(nnc3-c3ccc(OC)cc3)SC2)cc1,.,.,.,10µM
Cc1cc(=O)[nH]c(-n2nc(C)c(Oc3ccccc3O)c2C)n1,.,.,.,.
Cc1cccc(NC(=S)N=Nc2c(O)[nH]c3ccccc23)c1,10µM,10µM,.,.
O=c1c2ccccc2nnn1-c1ccccc1[N+](=O)[O-],.,.,.,.
COCCNC(=S)N(CCc1c(C)[nH]c2ccc(F)cc12)Cc1cccs1,?,.,.,.
NNC(=O)c1cccc(S(=O)(=O)Nc2cccc(C(F)(F)F)c2)c1,.,.,.,.
COc1ccc(-c2nn3c(C4CCCCC4)nnc3s2)cc1OC,.,.,.,2.5µM
O=S(=O)(Nc1ccc(-c2nc3cccnc3s2)cc1)c1ccccc1F,.,.,10µM,.
Cc1c(CC(=O)NC(C)C)c(=O)oc2cc3c(cc12)CCC(C)(C)O3,.,.,11µM,.
Cc1c(CC(=O)N[C@@H](C)C(=O)O)c(=O)oc2cc3c(cc12)CCC(C)(C)O3,.,.,.,.
O=C(COc1ccc(/C=N/NC(=O)c2cc3ccccc3o2)cc1Cl)Nc1ccccc1,4.5µM,?,.,.
CCOC(=O)c1csc(NC(=O)c2ccccc2)n1,.,.,4µM,.
Cc1ccsc1/C=C(\CC(=O)O)c1nc2ccccc2o1,.,.,7.9µM,.
COc1ccc2oc(C(=O)N3CCN(C(c4ccccc4)c4ccccc4)CC3)c(C)c2c1,5.6µM,.,.,.
Cc1ccc(CNc2ccc3c(c2)ncn3C)cc1,.,.,5.01µM,.
COc1ccc(N(C(=O)COc2ccccc2OC)S(=O)(=O)c2ccc(Cl)cc2)cc1,?,.,/,/
CCc1ccc(NC(=O)NCc2ccc3c(c2)OCO3)cc1,.,.,.,.
Cc1ccc(CSc2nnc(-c3ccc4c(c3)OCO4)o2)cc1,.,.,?,.
Cc1ccc(-c2nn(-c3ccccc3)cc2CO)o1,.,.,3.5µM,.
Cc1cccc2sc(N(CCCN(C)C)C(=O)CN3C(=O)c4ccccc4C3=O)nc12,.,?,.,.
O=C(Nc1ccc2c(c1)C(=O)c1ccccc1-2)c1ccccc1,.,.,2.8µM,.
COc1ccccc1/C=C/c1nc2ccccc2s1,/,/,.,/
CN(/N=C/c1ccc2c(c1)OCO2)c1ccccc1,.,.,7.08µM,.
SMILES,GLP-1R inv ag,HEK293 tox,BRCA1 expr up,GLP-1R agonist
CCC(=O)Nc1nnc(CCc2ccccc2)s1,.,.,.,.
CC(C)N(Cc1nc(-c2ccc(Cl)cc2)no1)C(=O)/C=C/c1ccccc1,11µM,.,.,.
Brc1ccc(C2C=Cc3ccccc32)cc1 (stereo not drawn),/,/,.,/
CCN(c1ccccc1)S(=O)(=O)c1ccc(Cl)c(NC(=O)CN2CCN(C)CC2)c1,?,.,.,.
CCOc1ccc(CN2CCN(Cc3cc4c(cc3Cl)OCO4)CC2CCO)cc1 (stereo not drawn),7.94µM,.,.,.
Cc1cccc(N(C)C(=O)CN(C)S(=O)(=O)c2ccc3[nH]c4c(c3c2)CCCC4)c1,?,.,/,/
COC(=O)c1ccc(-n2nnc(-c3nc(-c4ccc5c(c4)OCO5)no3)c2C)cc1,.,.,/,/
COc1cccc(NC(=O)N2CCc3ccccc3C2)c1,.,.,11µM,.
Nc1nnc(-c2ccccc2F)s1,.,.,.,.
Cc1sc2nc(C3CC3)nc(N3CCN(C(=O)c4ccc(Cl)cc4)CC3)c2c1C,8.9µM,.,.,.
Clc1nc(NCc2ccco2)c2ccccc2n1,/,/,.,/
C[C@@]12C(=O)OC(=O)[C@]1(C)C1CCC2O1,1.78µM,?,.,.
COc1ccc(C(=O)/C=C/c2ccc(N(C)C)cc2)c(OC)c1,?,.,.,?
CCCN(CCC)Cc1c(C(=O)N/N=C/C(C)=C\c2ccccc2)nnn1-c1nonc1N,2.82µM,.,.,.
CC(C)c1cc(C(=O)Nc2cccc(Cl)c2)no1,.,.,7.08µM,.
S=C(NCc1ccccc1)NCc1ccccc1,.,.,.,.
NC(=O)[C@@H]1CCCN1C(=O)[C@H](Cc1cnc[nH]1)NC(=O)[C@@H]1CCC(=O)N1,/,/,/,.
Cc1ccccc1NC(=O)c1ccc2[nH]c(C)c(C)c2c1,.,.,/,/
Fc1cccc(Cl)c1CSc1nnc2ccccn12,.,.,?,.
COc1ccc(NCc2nc3ccccc3n2C)cc1,.,.,3.98µM,.
COC(=O)c1c(SCC(=O)Nc2cccc(C(F)(F)F)c2)[nH]c2ccccc2c1=O,?,.,.,/
Cc1cc(C(=O)Cn2ncc(Cl)c(Cl)c2=O)c(C)n1CC(F)(F)F,?,.,.,.
COc1ccc(CCNC(=O)c2c(C)oc3nc(C)nc(N4CCOCC4)c23)cc1OC,.,.,/,/
Cc1ccc(C(=O)NCC(=O)N(C)Cc2ccccc2C)s1,.,.,11µM,.
Oc1ccc(/C=N/Nc2ncc(Cl)cc2Cl)cc1,?,.,13µM,.
SMILES,GLP-1R inv ag,HEK293 tox,BRCA1 expr up,GLP-1R agonist
O=C(c1ccccc1)c1ccccc1C(=O)c1ccccc1,8.9µM,.,.,.
CCCCCOC(=O)c1ccc(NC(=O)c2cccc(NC(=O)c3ccccc3C(=O)O)c2)cc1,7.08µM,.,.,.
Cc1nc2c(C)c(C)c(C)c(C)c2nc1C,.,.,.,.
Cn1cc(O)nc1NC(=O)Nc1cccc(Cl)c1,/,/,/,.
Cc1ccccc1C(=O)NNC(=O)c1ccoc1C,?,.,.,.
Cc1nnc(NC(=O)c2oc3ccccc3c2C)s1,.,.,.,.
O=C(NCCO)c1ccc(Oc2ccc(C(F)(F)F)cc2[N+](=O)[O-])cc1,.,.,.,.
COc1ccc(C2=Nn3c(nnc3C3CCCCC3)SC2)cc1OC,.,.,.,3.2µM
COc1cc(CN2CCC(CO)(Cc3cccc(C(F)(F)F)c3)CC2)ccc1F,3.2µM,?,.,.
CCC(Sc1nc2ccncc2[nH]1)C(=O)Nc1cc(C)ccc1C (stereo not drawn),.,.,/,/
